High-throughput results (PubChem)
GRK2 aptamer HTS: blocks RNA aptamer binding to human GRK2; P25098; bead flow cytometry, FAM-aptamer displacement from GRK2; inhibition of aptamer binding, % at 10 µM; 0.59% of 330,000 active;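 active = inhibition of aptamer binding above 40%, roughly 3 SD of noise, on plates passing a quality check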;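 also: median bead fluorescence of bound FAM aptamer so fluorescent compounds give negative values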
VLA-4 inh: inhibition in a human VLA-4 binding assay. VLA-4 expressing cells, ligand binding flow cytometry. inhibition, % (about 7 µM as worked out from the volumes in the protocol). 0.2% of 330,000 active; in the data active = inhibition above about 50%
Bfl-1 A1 inh: inhibitors of the anti-apoptotic protein A1, read as caspase activation; MEF A1-2A-BIM cells, Caspase-Glo 3/7 luminescence, 3 h; percent of clofoctol response, vehicle zero; 0.066% of 330,000 active; caspase activation, % (no concentration beside the values);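 active = over half of replicate activation scores above 10%, or exactly half above 10 with the replicate mean above 10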
B2AR ag: agonists of human beta-2 adrenergic receptor inducing internalization | P07550 | Am2.2-beta2AR cells, FAP receptor internalization, flow cytometry | response, % (concentration not given with the values) | 0.43% of 340,000 active | AID 504454;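 active = response above a set limit, near 3 SD of response in nonfluorescent compounds, cut at about 42% in these data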
Target sequence (P07550 whole entry, looked up): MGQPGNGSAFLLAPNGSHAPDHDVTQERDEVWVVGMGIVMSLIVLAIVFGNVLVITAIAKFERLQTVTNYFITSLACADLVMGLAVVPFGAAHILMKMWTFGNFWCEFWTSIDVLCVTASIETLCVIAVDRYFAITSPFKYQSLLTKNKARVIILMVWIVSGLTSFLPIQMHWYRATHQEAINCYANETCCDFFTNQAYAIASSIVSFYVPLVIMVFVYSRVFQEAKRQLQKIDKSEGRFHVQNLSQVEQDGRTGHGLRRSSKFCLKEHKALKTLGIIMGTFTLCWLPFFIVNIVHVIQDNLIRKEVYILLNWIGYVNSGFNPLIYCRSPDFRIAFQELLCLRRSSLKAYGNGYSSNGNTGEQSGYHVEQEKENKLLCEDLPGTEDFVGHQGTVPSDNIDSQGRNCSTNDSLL
NTR1 ag: agonists of human neurotensin receptor NTR1. P30989. AID 493036. 0.17% of 330,000 active. NTR1-U2OS beta-arrestin-GFP spot imaging, agonist mode. activation, % at 20 µM;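 active = activation at or above 40% of the spot to cytoplasm intensity ratio, with at least 20 cells analyzed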;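 also: 0% = DMSO without peptide and 100% = 100 nM NTR1 peptide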
NTR1 ag confirm: confirmation of agonists of human NTR1; shares compounds with NTR1 ag; NTR1-U2OS beta-arrestin-GFP translocation imaging; activation, % at 20 µM; 38% of 480 active; AID 504550;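 active = mean activation at 20 µM of at least 40%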;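 also: 0% = DMSO without peptide and 100% = 100 nM NTR1 peptide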
* hit, by the source's call; i = inactive; / = no result shown. A selection: hits, their analogues and other compounds. The true share with any hit is near 1.3%.

SMILES | GRK2 aptamer HTS | VLA-4 inh | Bfl-1 A1 inh | B2AR ag | NTR1 ag | NTR1 ag confirm
COc1ccc2[nH]c3c(=O)n(CCc4ccccc4)cnc3c2c1 | 0 | -7 | -2 | -2 | 0 | /
Cc1c(C(=O)N2CCN(S(=O)(=O)c3cc(F)ccc3F)CC2)oc2ccccc12 | 0 | 16 | -1 | -1 | 1 | /
COc1ccccc1C(CNC(=O)C(C)Oc1ccc(Br)cc1)N1CCCC1 (stereo unspecified) | 0 | 1 | -1 | -6 | -1 | /
O=C(Nc1ccc([N+](=O)[O-])cc1)Nc1ccc(N2CCOCC2)c2nonc12 | 0 | -10 | 0 | 25 | 42* | 65*
COc1ccc(-n2nc3c(N4CCC(C(=O)NCCc5ccco5)CC4)nnc(C)c3c2C)cc1 | 0 | 23 | -1 | 2 | 4 | /
CCCC(=O)NC(=S)Nc1cccc(Cl)c1N1CCCC1 | 3 | 5 | 1 | 5 | 51* | 15
O=C(NCCc1c[nH]c2ccccc12)OCCCCOC(=O)NCCc1c[nH]c2ccccc12 | 0 | -17 | 0 | 16 | 67* | 17
CCCCCCOc1ccc(/C(C)=N/NC2=NCCN2)cc1[N+](=O)[O-] | 0 | 9 | 0 | 11 | 41* | 46*
C[C@]12CCC(O)CC1CCC1C2CC[C@]2(C)C(c3cc(C(F)(F)F)n[nH]3)CCC12 (stereo partly specified) | 1 | 0 | 1 | 24 | 74* | 30
O=C(c1cccs1)N1N=C(c2ccccc2)CC1c1ccccc1 (stereo unspecified) | 0 | -27 | 1 | -4 | 1 | /
COc1cc2c3nnc(-c4ccc(F)cc4)c-3cn(Cc3ccc(C)cc3)c2cc1OC | 0 | 0 | 0 | -309 | 112* | 96*
Cc1cc(N2CCOCC2)ccc1/C=C\[N+](=O)[O-] | 5 | 17 | 1 | 42* | 40* | 77*
Cc1sc(NC(=O)c2ccco2)nc1-c1ccc2c(c1)CC(C)N2C(=O)C1CC1 (stereo unspecified) | 1 | -1 | 0 | 31 | 71* | 66*
CCOc1cc(/C=C\[N+](=O)[O-])ccc1OCC(=O)Nc1ccccc1C | 2 | -1 | 31* | 112* | 45* | 51*
Cn1cc(CN2CCC(n3nccc3NC(=O)CCOc3ccccc3)CC2)cn1 | 0 | -108 | 0 | -4 | 2 | /
CCOc1cccc(-c2nn(-c3ccccc3)cc2/C=C(/C#N)C(=O)NCCCn2ccnc2)c1 | 1 | -11 | 0 | 1 | 44* | 27
O=C(N/N=C/c1cn(-c2ccccc2)nc1-c1cc2ccccc2o1)c1cccnc1 | 2 | -8 | -1 | 25 | 40* | 62*
COc1cc(C(CCN2CCCC2)c2c(OC)cc(OC)c3c(-c4ccccc4)cc(=O)oc23)cc(OC)c1OC (stereo unspecified) | 0 | -5 | 0 | -5 | 41* | 16
CC1=C(C)CC(C(=O)NC2CCCC2)C(C(=O)O)C1 (stereo unspecified) | / | / | / | -1 | 0 | /
CCN(CC(=O)Nc1ccccc1OC)C(=O)CN1C(=O)NC(C)(c2ccc3ccccc3c2)C1=O (stereo unspecified) | / | / | / | -1 | / | /
O=C(COC(=O)CNC(=O)c1cccc(Br)c1)Nc1nnc(-c2ccccc2)o1 | 3 | -10 | -1 | 3 | 4 | /
Fc1cnc(N/N=C/c2ccc(-c3ccc(Br)cc3)o2)nc1N1CCOCC1 | 1 | 2 | -1 | 0 | 41* | 24
Cc1ccc(-c2nc3cccnc3o2)cc1NC(=O)COc1ccc(C(C)(C)C)cc1 | 2 | 6 | 0 | 24 | 62* | 22
COc1ccc(C(=O)COC(=O)c2cc(C)no2)c(OC)c1 | 11 | 1 | -1 | -2 | 1 | /
CCCCn1c(SCC(=O)N2CCC(C)CC2)nc2cc(S(N)(=O)=O)ccc21 | 1 | 17 | -1 | -7 | 44* | 50*
SMILES | GRK2 aptamer HTS | VLA-4 inh | Bfl-1 A1 inh | B2AR ag | NTR1 ag | NTR1 ag confirm
COc1cc2ccccc2cc1C(=O)N(CCN(C)C)c1nc2c(OC)ccc(OC)c2s1 | 0 | 9 | 1 | 28 | 42* | 3
O=C1c2cccc3c([N+](=O)[O-])ccc(c23)C(=O)N1c1ccccn1 | 2 | -276 | -1 | -114 | -2 | /
Cc1cc(F)ccc1S(=O)(=O)Nc1ccccc1C(=O)Nc1ccccc1-c1nc2ccccc2[nH]1 | 0 | 6 | 1 | 29 | 53* | 72*
Cc1ccc(CNC(=O)CCS(=O)(=O)c2ccc(Br)cc2)cc1 | / | / | / | -3 | / | /
OC(CNCCc1ccc(C(F)(F)F)cc1)COc1ccc2ccccc2c1 (stereo unspecified) | 0 | -10 | -1 | 11 | 51* | 7
N#C/C(=C\c1ccco1)C(=O)NCc1ccccc1 | 0 | 8 | 0 | 0 | 2 | /
COc1ccc(C(=O)/C=C2/C(=O)Nc3ccccc32)c(OC)c1 | 0 | 11 | 1 | 23 | 52* | 49*
CCc1ccc2c(c1)C1(C(=O)N2)N2CCCC2C(C(=O)c2ccc3ccccc3c2)C12C(=O)Nc1ccccc12 (stereo unspecified) | 2 | 17 | 0 | 26 | 55* | 87*
Cc1cccc(NC(=O)CSCC(=O)N2CCN(C(=O)c3ccco3)CC2)c1 | 0 | 3 | 0 | 1 | -2 | /
O=C(c1cc(COc2ccc(F)cc2Cl)on1)N1CCN(c2cnccn2)CC1 | 4 | 18 | 0 | 1 | 0 | /
COc1cc2c3nnc(-c4ccc(F)cc4)c-3cn(Cc3cccc(F)c3)c2cc1OC | 4 | i | -1 | -73 | 65* | 71*
COc1cc(NC(=O)c2ccno2)cc(C(=O)Nc2cccc(C(F)(F)F)c2)c1 | 3 | 10 | 0 | -2 | -1 | /
CC(=O)n1cc(C(C[N+](=O)[O-])SCCN)c2ccccc21 (stereo unspecified) | 0 | 15 | 2 | 76* | 47* | 76*
Cc1cc(C)c2cc(C#N)c(SCC(=O)Nc3cc(C)on3)nc2c1 | 3 | 5 | 1 | -6 | -1 | /
CC1CN(CC(=O)Nc2ccc([N+](=O)[O-])cc2Br)CC(C)O1 (stereo unspecified) | 0 | -3 | 0 | -3 | 2 | /
Cc1ccc(Cl)c(NC(=O)COC(=O)c2nn(C)c(=O)c3ccccc23)c1Cl | 1 | -1 | 0 | -5 | -2 | /
Oc1ccccc1-n1c(-c2ccccc2)ccc1-c1ccccc1 | 1 | 3 | 0 | 1 | 51* | 6
COc1ccc(C2c3ccc(O)cc3Oc3ncn4nc(-c5ccccn5)nc4c32)cc1OC (stereo unspecified) | 1 | 10 | 0 | -6 | 2 | /
COCCn1c(C)cc(/C=C(\C#N)C(=O)OCC(=O)N(C)c2c(N)n(Cc3ccccc3)c(=O)[nH]c2=O)c1C | 3 | 4 | 1 | -3 | -1 | /
Cc1ccc(NC(=O)c2ccc(Nc3c([N+](=O)[O-])cc([N+](=O)[O-])cc3[N+](=O)[O-])cc2)cc1 | 0 | 8 | 2 | 14 | 46* | 22
